Source: the supplement of paper PMC13380429

Tested on: Vero E6 infected with SARS-CoV-2
Assay: inhibition of SARS-CoV-2 cytopathic effect; higher = more antiviral protection, active = above 15
Details: 48 h

Measured: inhibition of SARS-CoV-2 cytopathic effect

Cn1cc(-c2ccc(S(=O)(=O)n3ccc(/C=C/C(=O)Nc4ccccc4N)c3)cc2)cn1
inactive: 1 nM -0.95% | 8.33 nM 1.05% | 100 nM -0.51% | 833.33 nM -4.65% | 10000 nM -1.31%

Nc1c2c(nc3c1CCC3)CCCC2 [ipidacrine]
inactive: 1 nM 1.46% | 8.33 nM 1.94% | 100 nM 1.19% | 833.33 nM 0.32% | 10000 nM 3.14%

CC(C)(C)NC(=O)N[C@H](C(=O)N1C[C@H]2[C@@H]([C@H]1C(=O)NC(CC1CCC1)C(=O)C(N)=O)C2(C)C)C(C)(C)C (stereo not given in full) [boceprevir]
inactive: 1 nM 0.88% | 8.33 nM -0.31% | 100 nM -1.61% | 833.33 nM -1.89% | 10000 nM 1.17%

O=C(O)COCCN1CCN(C(c2ccccc2)c2ccc(Cl)cc2)CC1 (stereo not given) [cetirizine]
inactive: 1 nM -1.03% | 8.33 nM 1.14% | 100 nM -0.08% | 833.33 nM 0.99% | 10000 nM -2.71%

CCOC(=O)c1ccc(-c2ccc(OC(=O)N(C)Cc3cccc(-c4ccncc4)c3)cc2)cc1
inactive: 1 nM 2.8% | 8.33 nM -0.08% | 100 nM 3.06% | 833.33 nM 4.52% | 10000 nM 4.58%

CNC(=O)c1cc(Oc2ccc(NC(=O)Nc3ccc(Cl)c(C(F)(F)F)c3)c(F)c2)ccn1 [regorafenib]
inactive: 1 nM 2.3% | 8.33 nM 3.25% | 100 nM 1.21% | 833.33 nM -1.69% | 10000 nM 2.67%

COc1ccc2c(OCc3nnc4ccc(-c5ccccc5)nn34)ccnc2c1
inactive: 1 nM 1.19% | 8.33 nM -0.48% | 100 nM 0.42% | 833.33 nM -0.17% | 10000 nM 1.81%

CN(C)CCCN1c2ccccc2Sc2ccc(C(F)(F)F)cc21 [triflupromazine]
inactive: 1 nM 1.3% | 8.33 nM -0.49% | 100 nM -1.51% | 833.33 nM 1.78% | 10000 nM 0.59%

CS(=O)(=O)n1cc2c(n1)CN([C@H]1CO[C@H](c3cc(F)ccc3F)[C@@H](N)C1)C2 [omarigliptin]
inactive: 1 nM -0.75% | 8.33 nM 1.81% | 100 nM 0.23% | 833.33 nM 1.96% | 10000 nM 0.42%

CC(N)Cc1c[nH]c2ccc(OCc3cccs3)cc12 (stereo not given)
inactive: 1 nM 0.71% | 8.33 nM -0.24% | 100 nM 0.67% | 833.33 nM -1.65% | 10000 nM -3.56%

CCOc1cc2ncc(C#N)c(Nc3ccc(OCc4cccc(F)c4)c(Cl)c3)c2cc1NC(=O)/C=C/CN(C)C
inactive: 1 nM -1.73% | 8.33 nM -3.51% | 100 nM -7.95% | 833.33 nM -12% | 10000 nM -22%

N=C(N)NCCSSCCNC(=N)N [guanidinoethyldisulfide-bicarbonate]
inactive: 1 nM -2.83% | 8.33 nM -2.77% | 100 nM -1.91% | 833.33 nM -2.43% | 10000 nM -5.27%

CN1C(C(=O)Nc2ccccn2)=C(O)c2sccc2S1(=O)=O [tenoxicam]
inactive: 1 nM -1.61% | 8.33 nM -5.04% | 100 nM -1.6% | 833.33 nM 0.7% | 10000 nM -2.71%
